# Data from PubChem BioAssay (NCATS).
# Records with an inconclusive call do not appear. A call without a number means that no potency is given here. Calls of active or inactive are those of the source. The call rests on the fitted dose curve; in most records, active means well fitted inhibition curve with a large enough effect; inconclusive means small, poorly fitted or top-dose-only effect; inactive means flat fitted curve, though single readings scatter.
# System: CP305
# Test: qHTS profiling for inhibitors of Plasmodium falciparum proliferation (AID 504749); further: nearly all actives have a fitted effect of over 60% in size
# Conditions: P. falciparum in erythrocytes, SYBR Green DNA, 72 h; series mostly up to 12.8 µM
# Procedure, shortened: (§1)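 P. falciparum-infected erythrocytes (0.3% parasitemia, 2.5% hematocrit) incubated with compound 72 h at 37 C, 5% CO2. Parasite DNA detected by SYBR Green after lysis, overnight at room temperature; normalised to 0.29 uM artemisinin and DMSO.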
row,Compound,Potency
1,C[N+](C)(C)CC(O)CC(=O)O (stereo not given),inactive
2,CN1CCCC[C@@H]1CCN1c2ccccc2Sc2ccc(S(C)=O)cc21 (stereo not given in full),inactive
3,O=C(Cc1cccs1)NC1C(=O)N2C(C(=O)[O-])=C(C[n+]3ccccc3)CSC12 (stereo not given),inactive
4,C[C@@H]1CCC[C@H](C)N1NC(=O)c1ccc(Cl)c(S(N)(=O)=O)c1,inactive
5,CC(C)N1CCN(c2ccc(OC[C@@H]3CO[C@@](Cn4cncn4)(c4ccc(Cl)cc4Cl)O3)cc2)CC1,inactive

# System: CP315
# Test: as above
# Conditions: P. falciparum in erythrocytes, SYBR Green DNA, 72 h; series mostly up to 12.8 µM
# Procedure, shortened: as §1
row,Compound,Potency
1,C[N+](C)(C)CC(O)CC(=O)O (stereo not given),inactive
2,CN1CCCC[C@@H]1CCN1c2ccccc2Sc2ccc(S(C)=O)cc21 (stereo not given in full),inactive
3,O=C(Cc1cccs1)NC1C(=O)N2C(C(=O)[O-])=C(C[n+]3ccccc3)CSC12 (stereo not given),inactive
4,C[C@@H]1CCC[C@H](C)N1NC(=O)c1ccc(Cl)c(S(N)(=O)=O)c1,inactive
5,CC(C)N1CCN(c2ccc(OC[C@@H]3CO[C@@](Cn4cncn4)(c4ccc(Cl)cc4Cl)O3)cc2)CC1,inactive
